GDH-TPI counter-1 = GDH-TPI coupling enzyme inhibitors, primary screen, artefact control for M. tuberculosis FBA inhibitor project, biochemical, absorbance, full deck. GDH-TPI coupled enzyme counterscreen, NADH absorbance. inhibition, % at 4.8 µM. 360,000 compounds, 1.2% hits. AID 588335, 2011; in the data active means inhibition above about 30%;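 further: 0% = DMSO wells and 100% = wells lacking the enzyme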
RecA intein inh = Mtb RecA intein splicing inhibitors, primary screen, biochemical, fluorescence, HTS | Protein RecA (Mycobacterium tuberculosis (strain ATCC 25618 / H37Rv)), P9WHJ3 | cell-free RecA intein splicing | inhibition, % (test concentration not listed) | 290,000 compounds, 0.75% hits | AID 2221, 2009; in the data active means inhibition above about 30%;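 further: 0% = vehicle wells and 100% = reference inhibitor control wells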
Mtb FBA inh = Mtb FBA enzyme inhibitors, primary screen, biochemical, fluorescence, strain H37Rv | inhibition, % at 1 µM | 360,000 compounds, 2.3% hits | purified M. tuberculosis FBA, fluorescence read-out | Fructose-bisphosphate aldolase (Mycobacterium tuberculosis (strain ATCC 25618 / H37Rv)), …; in the data active means inhibition above about 27%;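 further: 0% = vehicle and 100% = reference inhibitor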
UGM FP inh = M. tuberculosis UGM enzyme inhibitors, primary screen, biochemical, fluorescence polarization, single point; UDP-galactopyranose mutase (Mycobacterium tuberculosis (strain ATCC 25618 / H37Rv)), …; purified UGM, fluorescence polarization probe displacement; inhibition, % at 10 µM; 320,000 compounds, 0.06% hits; AID 504406, 2011; in the data active means inhibition above about 10%, passing the limit was not always enough
Target sequence (P9WIQ1 whole entry, looked up): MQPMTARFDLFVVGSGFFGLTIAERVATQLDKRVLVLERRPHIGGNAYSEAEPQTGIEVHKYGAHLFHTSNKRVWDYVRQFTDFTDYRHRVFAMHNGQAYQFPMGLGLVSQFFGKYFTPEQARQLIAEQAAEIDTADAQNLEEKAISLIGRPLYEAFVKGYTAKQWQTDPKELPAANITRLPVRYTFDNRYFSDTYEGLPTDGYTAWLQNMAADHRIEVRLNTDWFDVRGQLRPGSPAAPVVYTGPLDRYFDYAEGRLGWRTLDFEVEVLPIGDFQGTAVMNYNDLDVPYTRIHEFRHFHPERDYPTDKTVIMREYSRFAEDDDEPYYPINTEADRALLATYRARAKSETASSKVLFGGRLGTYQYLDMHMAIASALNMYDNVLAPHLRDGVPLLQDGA
Rv3671c inh = Rv3671c serine protease inhibitors, primary screen, biochemical, fluorescence polarization, M. tuberculosis H37Rv; P9WHR9; inhibition, % at 5.96 µM; 320,000 compounds, 0.048% hits; in the data active means inhibition above about 38%;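 further: extracellular domain of Rv3671c used as enzyme; 0% = enzyme with DMSO and 100% = no enzyme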
Mtb bLac sens = beta-lactam sensitization of Mtb H37Rv, H37Rv; M. tuberculosis H37Rv growth with meropenem, percent inhibition; inhibition, % at 25 µM; 330,000 compounds, 0.27% hits; AID 434955, 2010;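 further: growth measured after seven days incubation then overnight dye step; 0% = bacteria only wells and 100% = bacteria with antibiotic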
Mtb FBA confirm = M. tuberculosis aldolase blockers, biochemical, fluorescence, strain H37Rv, confirmation; AID 651616, 2012; purified M. tuberculosis FBA, fluorescence read-out; inhibition, % at 1 µM; shares compounds with Mtb FBA inh; 5,600 compounds, 78% hits; in the data active means inhibition above about 27%;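 further: 0% = vehicle wells and 100% = reference inhibitor wells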
GDH-TPI counter-2 = GDH-TPI coupling enzyme inhibitors, artefact control for M. tuberculosis FBA inhibitor project, biochemical, fluorescence, high throughput. shares compounds with Mtb FBA inh. GDH-TPI coupled enzyme counterscreen. inhibition, % at 1 µM. 5,600 compounds, 81% hits. AID 652141, 2013; in the data active means inhibition above about 10%
GDH-TPI DR = GDH-TPI coupling enzyme inhibitors, dose response, artefact control for M. tuberculosis FBA inhibitor project, biochemical, fluorescence, IC50; shares compounds with Mtb FBA inh; GDH-TPI coupled enzyme assay, artifact counterscreen; IC50, µM; 170 compounds, 79% hits; AID 652145, 2013
Active calls of the source: *; x = no result given; + = active, no number. An excerpt weighted towards active compounds, which were near 4% of everything screened. Unless noted, how the calls were made is not given here.

SMILES | GDH-TPI counter-1 | RecA intein inh | Mtb FBA inh | UGM FP inh | Rv3671c inh | Mtb bLac sens | Mtb FBA confirm | GDH-TPI counter-2 | others
COc1ccc(NC(=S)Nc2cccc3ccccc23)cc1OC | 7 | 9 | 42* | 2 | 2 | -21 | 35* | 33*
CCc1cc(=O)oc2c(C)c(OCC(=O)N3CCC(C(=O)O)CC3)ccc12 | 15 | 2 | 38* | -1 | 0 | -3 | -7 | -9
CCn1c(COc2ccccc2C)nnc1SCC(=O)NCc1ccccc1 | -7 | -1 | 1 | 0 | 3 | -8 | x | x
Cc1cc(C=O)c(C)n1-c1ccc(N2CCOCC2)cc1 | -5 | 0 | 54* | 0 | -4 | 5 | + | +
CCOC(=O)N1CCN(C(=O)c2cccn3c(=O)c4sccc4nc23)CC1 | 53* | x | 66* | 0 | 0 | -7 | 9 | -6
FC(F)(F)c1cccc(-c2ccn3ncnc3n2)c1 | 0 | -1 | 33* | -1 | 19 | 1 | -12 | -6
CCOC(=O)C1CCN(S(=O)(=O)c2ccc3[nH]c(=O)c(=O)[nH]c3c2)CC1 | 5 | -3 | 13 | 2 | 5 | -8 | x | x
Nc1c(C(=O)C2CC2)sc2nc(-c3cccs3)cc(C(F)(F)F)c12 | 2 | 0 | 57* | 6 | 0 | 2 | 44* | 30*
COc1ccccc1-c1coc2c(CN3CCOCC3)c(O)ccc2c1=O | 20 | -2 | 73* | 0 | -6 | -2 | 153* | 124*
COc1ccccc1CNc1nc(-c2ccccc2CO)c2sccc2n1 | 6 | x | 51* | x | x | x | 130* | 90*
O=C(O)COc1c(-c2ccco2)oc2ccccc2c1=O | 25 | -1 | 46* | 0 | -8 | -3 | + | +
O=C(Nc1ccc(F)c(Cl)c1)c1cc(C2CCCN(C(=O)c3cccs3)C2)on1 (centres undefined) | 1 | x | 2 | x | x | x | x | x
O=C(CCC(=O)N/N=C/c1ccco1)N/N=C/c1ccco1 | 4 | 0 | 29* | 1 | 3 | -7 | 76* | 64*
COCCNC(=O)C1CCCN(C(=O)c2cc(-c3cccs3)oc2C)CC1 (centres undefined) | 1 | x | -1 | x | x | x | x | x
Cc1cccc(NC(=O)C2c3ccccc3Oc3ccccc32)n1 | -1 | 7 | -2 | -1 | -7 | 3 | x | x
CC1CCN(S(=O)(=O)c2ccc3c(c2)NC(=O)CS3)CC1 | 1 | 2 | -3 | -1 | 3 | 6 | x | x
CCOC(=O)COc1ccc2c(c1)C(=O)CC1(CCN(C(C)=O)CC1)O2 | 12 | -7 | 57* | 2 | -3 | x | + | +
COc1ccc(-c2oc3cccnc3c2/C=C/c2ccc(OC)c(OC)c2)cc1 | 15 | -19 | 94* | 3 | -4 | 12 | + | 195*
O=S(=O)(Nc1ccc2oc(-c3ccccc3)nc2c1)c1ccccc1 | 4 | 11 | 50* | 0 | -39 | 34 | 141* | 112*
COc1cc2sc3cc(NCC[C@@H]4CCCN4C)ccc3c(=O)c2cc1OC | 42* | x | 32* | -3 | -13 | 73 | + | 194*
COc1ccc(C(=O)C2CCCN(Cc3ccc4nonc4c3)C2)c(OC)c1 (centres undefined) | 3 | 2 | 57* | 0 | -2 | 0 | 153* | 135*
COc1cccc(C2/C(=C(/O)c3ccc4c(c3)CC(C)O4)C(=O)C(=O)N2CC2CCCO2)c1 (centres undefined) | 26 | 0 | -1 | -1 | x | -3 | x | x
CC(OC(=O)CNC(=O)c1ccccc1)C(=O)Nc1ccc(S(=O)(=O)N2CCOCC2)cc1 (centres undefined) | 8 | x | 5 | x | x | x | x | x
O=C(/C=C/c1ccc2c(c1)OCO2)Nc1nc(-c2ccc(F)cc2F)cs1 | x | -4 | x | 1 | -32 | -6 | x | x
N#CC1=C(O)C(c2ccccc2)n2c1nc(=O)c1ccccc12 (centres undefined) | 14 | 3 | 85* | -1 | 4 | -1 | 137* | 129*
SMILES | GDH-TPI counter-1 | RecA intein inh | Mtb FBA inh | UGM FP inh | Rv3671c inh | Mtb bLac sens | Mtb FBA confirm | GDH-TPI counter-2 | others
O=C(Nc1nnc([C@@H]2C[C@H](O)[C@@H](CO)O2)s1)c1cccc2ccccc12 | 9 | x | 4 | x | x | x | x | x
N#Cc1ccc(Oc2nc(C#N)cc(-c3ccccc3)n2)cc1 | 4 | 12 | 0 | -2 | -12 | 10 | x | x
CC1(C(=O)Nc2ccc(Cl)cc2)Cc2c(-c3ccc(C(N)=O)cc3)ccnc2O1 (centres undefined) | 2 | x | 3 | x | x | x | x | x
COc1ccc(-c2cc(=O)oc3cc(OC(=O)C4CCCCC4)c(Cl)cc23)cc1 | 8 | -192 | 45* | -6 | -5 | 3 | 46* | 42*
CC(C)n1c(/C=C/c2ccccc2)nc2ccccc21 | 34* | 1 | 67* | -2 | -13 | 60 | 36* | 20*
NC(=O)c1ccccc1NC(=O)/C=C/C(=O)O | -1 | 1 | 50* | 2 | -7 | -6 | 57* | 49*
Cc1cccc(NC(=O)c2ccc(NS(=O)(=O)c3cccc4cccnc34)cc2)c1 | -13 | x | 5 | x | x | x | x | x
COc1ccc(N2CC(C(=O)N3CCN(C(=O)c4ccco4)CC3)CC2=O)cc1 (centres undefined) | 6 | -1 | -1 | -3 | 4 | 6 | x | x
Cc1ccc(-n2c(=O)c(C#N)cc3c(=O)n4cccc(C)c4nc32)cc1 | -1 | -102 | 62* | -1 | -5 | -7 | 138* | 84*
CC1(C)Cc2c(c(-c3ccccc3)[nH]c(=O)c2C#N)CS1 | 25 | 1 | 29* | 2 | -2 | 6 | 44* | 50*
COc1ccc2oc(C(=O)OCC(=O)NC(=O)NC(C)C)c(C)c2c1 | 11 | -6 | 35* | 1 | -7 | 1 | 45* | 35*
Cc1ccccc1N(C(=O)c1snc(C(N)=O)c1N)C(C(=O)NCC1CCCO1)c1ccc(F)cc1 (centres undefined) | 0 | -4 | 55* | 2 | 0 | 10 | 3 | 0
CC1CC(C)CN(C(=O)C(Cc2ccccc2)NC(=O)c2ccccc2)C1 (centres undefined) | 4 | 4 | 5 | 0 | 15 | -1 | x | x
O=C1NN(c2cccc(Br)c2)C(=O)/C1=C\c1ccc(N2CCOCC2)cc1 | 3 | -2 | 0 | 0 | 0 | 4 | x | x
